Experiment [1] in a line: ATG_NFI_CIS: Attagene CIS-FACTORIAL HepG2 Assay for human Nuclear Factor I (NFI) (AID 2282989). The conditions noted are these: HepG2 cis-regulatory reporter, NFI response element transcription; actives raise or lower the signal. An outline of the steps: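 Read-out: reporter mRNA via RT-PCR plus capillary electrophoresis with fluorescence detection. Transiently transfected HepG2 (endogenous TF activity on cis promoters), 24 h compound exposure; gain or loss of signal fitted against DMSO.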

For experiment [2], the target named is Myc proto-oncogene protein (Homo sapiens) (UniProt P01106). In words: ATG_Myc_CIS: Attagene CIS-FACTORIAL HepG2 Assay for human Myelocytomatosis (Myc) Proto-Oncogene Transcription Factor (AID 2282990). The conditions noted are these: HepG2, Attagene cis-reporter transcription factor activity; actives raise or lower the signal. An outline of the steps:
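After 24 h chemical treatment of HepG2 cells carrying multiplexed cis-regulated reporter constructs, reporter transcripts quantified by RT-PCR and capillary electrophoresis of fluorescent fragments. Gain or loss fitted against DMSO baseline.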

Experiment [3] in a line: ATG_NRF2_ARE_CIS: Attagene CIS-FACTORIAL HepG2 Assay for human Nuclear Factor Erythroid 2 Related Factor 2 (NFR2) response to Antioxidant Response Elements (ARE) (AID 2282992).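 For AC50: reporter mRNA level measured by RT-PCR and capillary electrophoresis fluorescence.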 Particulars: HepG2 Attagene ARE/NRF2 reporter, transcription factor activity; actives raise or lower the signal. An outline of the steps:
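Fluorescence intensity of reporter-specific cDNA fragments, separated by capillary electrophoresis, reflects mRNA induction in transfected HepG2 cells at 24 h. Activity is fitted bidirectionally, DMSO serving as baseline.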

Experiment [4] in a line: ATG_Oct_MLP_CIS: Attagene CIS-FACTORIAL HepG2 Assay for human Octamer-Binding Transcription Factor (Oct) (AID 2282993). The conditions noted are these: HepG2 Attagene cis-factorial Oct reporter, mRNA; actives raise or lower the signal. An outline of the steps:
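Read-out: reporter mRNA via RT-PCR plus capillary electrophoresis of 6-FAM-labelled fragments. Transiently transfected HepG2, 24 h exposure, endogenous TF activity on cis elements. Gain or loss of signal fitted relative to DMSO.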

For experiment [5], the target named is Cellular tumor antigen p53 (Homo sapiens) (UniProt P04637). In words: ATG_p53_CIS: Attagene CIS-FACTORIAL HepG2 Assay for human p53 Transcription Factor (AID 2282994). Particulars: HepG2 p53 cis-element reporter, Attagene mRNA; actives raise or lower the signal. An outline of the steps:
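Transiently transfected HepG2 (multiple cis reporter transcription units); exposure 24 h; reporter RNA via RT-PCR, 6-FAM extension, 2 h HpaI digest at 37 C, CE detection; DMSO baseline.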

Experiment [6] deals with Nuclear receptor subfamily 1 group I member 2 (Homo sapiens) (UniProt O75469). In words: ATG_PXR_TRANS: Attagene TRANS-FACTORIAL HepG2 Assay for human Pregnane X Receptor (PXR) (AID 2283008; active = hit-call score of the fitted dose curve at least 0.9, where 1 is the maximum). An outline of the steps: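 Transient HepG2 transfectants carrying multiplexed reporter transcription units; PXR activity read through a Gal4 chimera. 24 h exposure. RT-PCR/CE fluorescence; upward curve fit referenced to DMSO.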

The target of experiment [7] is human RAR-related Orphan Receptor gamma (RORg), RORC (gene 6097) (UniProt P51449). Briefly: ATG_RORg_TRANS: Attagene TRANS-FACTORIAL HepG2 Assay for human RAR-related Orphan Receptor gamma (RORg) (AID 2283011; active = hit-call score of the fitted dose curve at least 0.9, where 1 is the maximum). An outline of the steps: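 Reporter transcripts from a transfected RORg-GAL4 chimera in HepG2 cells were quantified 24 h after dosing by RT-PCR, 6-FAM labelling, HpaI digestion and capillary electrophoresis; increases over DMSO baseline were fitted.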

The target in experiment [8] is human Peroxisome Proliferator-activated Receptor delta (PPARd), PPARD (gene 5467) (UniProt Q03181). In words: ATG_PPARd_TRANS: Attagene TRANS-FACTORIAL HepG2 Assay for human Peroxisome Proliferator-activated Receptor delta (PPARd) (AID 2283002; active = hit-call score of the fitted dose curve at least 0.9, where 1 is the maximum). An outline of the steps:
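Read-out is induced reporter mRNA, quantified by RT-PCR with fluorescent labelling and capillary electrophoresis after 24 h dosing. Cells are HepG2 transiently carrying multiple GAL4-UAS reporter units driven by exogenous NR-GAL4 chimeras; DMSO serves as baseline.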

The target in experiment [9] is human RAR-related Orphan Receptor beta (RORb), RORB (gene 6096) (UniProt Q92753). In words: ATG_RORb_TRANS: Attagene TRANS-FACTORIAL HepG2 Assay for human RAR-related Orphan Receptor beta (RORb) (AID 2283010; active = hit-call score of the fitted dose curve at least 0.9, where 1 is the maximum). An outline of the steps:
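Read-out is reporter mRNA induction, quantified by RT-PCR with fluorescent capillary electrophoresis, 24 h post-dose in transiently transfected HepG2 expressing exogenous NR-Gal4 chimera. Activity fitted upward versus DMSO.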

Experiment [10] deals with Retinoic acid receptor alpha (Homo sapiens) (UniProt P10276). In words: ATG_RARa_TRANS: Attagene TRANS-FACTORIAL HepG2 Assay for human Retinoic Acid Receptor alpha (RARa) (AID 2283005; active = hit-call score of the fitted dose curve at least 0.9, where 1 is the maximum). An outline of the steps: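 Reporter transcripts, measured by RT-PCR with fluorescent labeling and capillary electrophoresis after 24 h dosing, reflect activity of an exogenous human RARa–GAL4 fusion in transiently transfected HepG2. Fitted for increase relative to DMSO.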

For experiment [11], the target named is human Retinoic Acid Receptor gamma (RARg), RARG (gene 5916) (UniProt P13631). Briefly: ATG_RARg_TRANS: Attagene TRANS-FACTORIAL HepG2 Assay for human Retinoic Acid Receptor gamma (RARg) (AID 2283009; active = hit-call score of the fitted dose curve at least 0.9, where 1 is the maximum). An outline of the steps: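 Transactivation of exogenous RARg-Gal4 fusion measured as reporter transcript induction after 24 h in transfected HepG2 cells. RNA reverse-transcribed, amplified, fluorescently labeled and resolved by capillary electrophoresis; increase relative to DMSO.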

Experiment [12] in a line: BSK_3C_uPAR: BioMAP Diversity Plus: 3C Assay for Urokinase-type plasminogen activator receptor (uPAR) Biomarker Activity (AID 2282998). The conditions noted are these: BioMAP 3C HUVEC, uPAR biomarker ELISA; actives raise or lower the signal. An outline of the steps: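 HUVEC primary cells; 24 h post-dose; uPAR by ELISA; gain or loss of signal fitted bidirectionally vs DMSO baseline.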

The nature of experiment [13]: BSK_3C_VCAM1: BioMAP Diversity Plus: 3C Assay for Vascular cell adhesion molecule 1 (VCAM1) Biomarker Activity (AID 2282999). The conditions noted are these: BioMAP 3C HUVEC, VCAM1 ELISA, cytokine-stimulated; actives raise or lower the signal. An outline of the steps: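 Activity fitted in both directions relative to DMSO, with ELISA measurement of the surface marker on primary HUVEC (3C) at 24 h post-treatment; parallel SRB staining (0.1% SRB, TCA-fixed, 560 nm) flagged overt cytotoxicity.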

The nature of experiment [14]: BSK_4H_Eotaxin3: BioMAP Diversity Plus: 4H Assay for Eotaxin 3 Biomarker Activity (AID 2283000). Particulars: primary human endothelial cells (HUVEC); actives raise or lower the signal. An outline of the steps: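 Human umbilical vein endothelial cells (BSK_4H system) dosed with test chemical; Eotaxin-3 (CCL26) measured by ELISA 24 h after dosing. Bidirectional curve fitting relative to DMSO negative control as baseline.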

Read-out in experiment [15]: Intercellular Adhesion Molecule 1 (ICAM1), ICAM1 (gene 3383)
In words: BSK_3C_ICAM1: BioMAP Diversity Plus: 3C Assay for Intercellular Adhesion Molecule 1 (ICAM1) Biomarker Activity (AID 2283003). The conditions noted are these: primary human endothelial cells (HUVEC); actives raise or lower the signal. An outline of the steps: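 ELISA readout of ICAM1 in human umbilical vein endothelial cells in the 3C system, taken 24 h post-dose. Gain or loss of signal versus DMSO was fitted in both directions, with SRB total-protein staining run in parallel.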

A short description of experiment [16]: BSK_3C_Proliferation: Cell Proliferation Assessment in the BioMAP Diversity Plus: 3C Assay (AID 2283006).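 Note: potency may reflect either rise or fall in cell number versus DMSO.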 Particulars: primary human endothelial cells (HUVEC). An outline of the steps: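 Proliferation as total protein: sulforhodamine B (0.1%) stain of TCA-fixed subconfluent human umbilical vein endothelial cells, absorbance 560 nm, 48 h after dosing. Activity fitted in both directions against DMSO baseline.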

Experiment [17] addresses Peroxisome proliferator-activated receptor gamma (Homo sapiens) (UniProt P37231). In words: ATG_PPARg_TRANS: Attagene TRANS-FACTORIAL HepG2 Assay for human Peroxisome Proliferator-activated Receptor-gamma (PPARg) (AID 2283007; active = hit-call score of the fitted dose curve at least 0.9, where 1 is the maximum). An outline of the steps: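 Human hepatoma HepG2, transient MRTU transfection, 24 h treatment. mRNA reporter signal by RT-PCR plus capillary electrophoresis, fluorescence detection; fitted for increase over DMSO negative control.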

Experiment [18] has as its target human Peroxisome Proliferator-activated Receptor alpha (PPARa), PPARA (gene 5465) (UniProt Q07869). In words: ATG_PPARa_TRANS: Attagene TRANS-FACTORIAL HepG2 Assay for human Peroxisome Proliferator-activated Receptor alpha (PPARa) (AID 2283001; active = hit-call score of the fitted dose curve at least 0.9, where 1 is the maximum;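 for AC50: potency for gain of reporter signal over DMSO so agonist or activator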). An outline of the steps:
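Reporter transcripts quantified by RT-PCR plus capillary electrophoresis after 24 h treatment, fitted upward relative to DMSO. Cells: human HepG2 transiently carrying multiple GAL4-UAS reporter units driven by NR-Gal4 chimeras.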

Experiment [19] deals with human Retinoic Acid Receptor beta (RARb), RARB (gene 5915) (UniProt P10826). In words: ATG_RARb_TRANS: Attagene TRANS-FACTORIAL HepG2 Assay for human Retinoic Acid Receptor beta (AID 2283004; active = hit-call score of the fitted dose curve at least 0.9, where 1 is the maximum). An outline of the steps:
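Induction of reporter mRNA from a chimeric RARb-Gal4 construct was measured by RT-PCR, FAM labelling, HpaI digestion and capillary electrophoresis. Measurements followed 24 h compound treatment of transiently transfected human HepG2 liver cells, with DMSO as baseline.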

By AC50 is commonly meant the concentration giving half of the maximal activity seen.

The structures appear in SMILES notation. Results filed as inconclusive are left out. Calls of active or inactive are those of the source. Rule for the calls, unless noted: active = hit-call score of the fitted dose curve at least 0.9, where 1 is the maximum; inactive = score below 0.9.

Chain of human RAR-related Orphan Receptor beta (RORb), RORB (gene 6096) (Q92753 whole entry, looked up, the tested form may be a part): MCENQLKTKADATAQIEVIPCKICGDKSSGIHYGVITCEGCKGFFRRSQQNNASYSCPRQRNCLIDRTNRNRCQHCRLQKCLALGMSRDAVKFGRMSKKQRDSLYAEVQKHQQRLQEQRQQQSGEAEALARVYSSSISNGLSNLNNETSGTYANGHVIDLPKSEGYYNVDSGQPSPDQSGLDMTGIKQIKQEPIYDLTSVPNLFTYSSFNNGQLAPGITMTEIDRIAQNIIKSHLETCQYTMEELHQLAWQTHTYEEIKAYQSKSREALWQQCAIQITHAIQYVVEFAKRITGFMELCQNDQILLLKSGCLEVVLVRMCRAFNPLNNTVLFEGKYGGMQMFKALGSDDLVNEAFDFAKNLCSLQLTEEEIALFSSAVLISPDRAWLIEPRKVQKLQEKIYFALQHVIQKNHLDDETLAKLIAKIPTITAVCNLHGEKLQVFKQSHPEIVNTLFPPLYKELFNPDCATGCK
Chain of Nuclear receptor subfamily 1 group I member 2 (Homo sapiens) (O75469 whole entry, looked up, the tested form may be a part): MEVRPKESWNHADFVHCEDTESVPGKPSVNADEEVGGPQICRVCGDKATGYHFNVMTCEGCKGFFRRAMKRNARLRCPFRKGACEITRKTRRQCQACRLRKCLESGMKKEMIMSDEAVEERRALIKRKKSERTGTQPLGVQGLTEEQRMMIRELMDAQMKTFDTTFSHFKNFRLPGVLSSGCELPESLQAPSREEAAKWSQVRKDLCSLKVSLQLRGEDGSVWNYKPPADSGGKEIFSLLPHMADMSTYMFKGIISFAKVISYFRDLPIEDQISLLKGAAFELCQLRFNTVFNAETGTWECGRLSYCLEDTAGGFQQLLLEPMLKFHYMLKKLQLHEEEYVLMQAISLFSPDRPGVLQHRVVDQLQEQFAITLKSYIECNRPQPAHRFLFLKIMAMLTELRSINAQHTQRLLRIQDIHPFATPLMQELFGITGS
Chain of human Peroxisome Proliferator-activated Receptor alpha (PPARa), PPARA (gene 5465) (Q07869 whole entry, looked up, the tested form may be a part): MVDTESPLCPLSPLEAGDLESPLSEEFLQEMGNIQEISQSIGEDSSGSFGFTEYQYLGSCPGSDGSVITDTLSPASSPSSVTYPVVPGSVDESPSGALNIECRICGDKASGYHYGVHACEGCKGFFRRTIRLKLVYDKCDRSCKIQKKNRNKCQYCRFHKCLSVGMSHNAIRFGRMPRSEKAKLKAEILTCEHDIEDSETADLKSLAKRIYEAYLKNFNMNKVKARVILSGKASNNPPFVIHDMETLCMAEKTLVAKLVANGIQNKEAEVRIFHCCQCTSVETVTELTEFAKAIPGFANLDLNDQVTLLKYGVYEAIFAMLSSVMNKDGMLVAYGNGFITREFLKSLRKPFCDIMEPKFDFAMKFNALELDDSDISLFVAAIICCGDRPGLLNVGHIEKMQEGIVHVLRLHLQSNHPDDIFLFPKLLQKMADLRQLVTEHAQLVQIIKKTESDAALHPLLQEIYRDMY
Chain of human Peroxisome Proliferator-activated Receptor delta (PPARd), PPARD (gene 5467) (Q03181 whole entry, looked up, the tested form may be a part): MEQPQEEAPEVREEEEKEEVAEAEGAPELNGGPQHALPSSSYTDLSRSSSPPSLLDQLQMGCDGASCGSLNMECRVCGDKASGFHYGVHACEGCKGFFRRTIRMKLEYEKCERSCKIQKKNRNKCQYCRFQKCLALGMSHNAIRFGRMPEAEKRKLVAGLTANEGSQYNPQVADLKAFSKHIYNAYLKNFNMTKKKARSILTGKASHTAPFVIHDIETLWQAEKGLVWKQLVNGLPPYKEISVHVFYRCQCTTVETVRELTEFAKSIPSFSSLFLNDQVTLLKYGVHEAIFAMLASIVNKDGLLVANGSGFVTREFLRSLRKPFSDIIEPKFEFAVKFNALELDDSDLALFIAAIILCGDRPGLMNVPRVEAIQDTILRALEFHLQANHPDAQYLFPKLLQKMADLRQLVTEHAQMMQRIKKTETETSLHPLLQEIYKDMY
Chain of Myc proto-oncogene protein (Homo sapiens) (P01106 whole entry, looked up, the tested form may be a part): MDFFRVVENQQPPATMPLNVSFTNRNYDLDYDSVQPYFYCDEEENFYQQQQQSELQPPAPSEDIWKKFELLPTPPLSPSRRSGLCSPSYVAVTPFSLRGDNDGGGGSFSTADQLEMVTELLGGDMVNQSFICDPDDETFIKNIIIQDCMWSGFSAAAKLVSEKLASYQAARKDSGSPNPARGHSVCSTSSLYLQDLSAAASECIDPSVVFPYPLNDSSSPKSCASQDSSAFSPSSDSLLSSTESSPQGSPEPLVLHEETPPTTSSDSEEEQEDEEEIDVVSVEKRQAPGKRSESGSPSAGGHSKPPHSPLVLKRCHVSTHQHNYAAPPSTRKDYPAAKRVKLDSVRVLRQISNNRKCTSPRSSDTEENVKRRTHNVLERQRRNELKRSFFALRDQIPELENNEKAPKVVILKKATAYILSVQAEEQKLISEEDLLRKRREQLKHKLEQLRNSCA
Chain of human Retinoic Acid Receptor gamma (RARg), RARG (gene 5916) (P13631 whole entry, looked up, the tested form may be a part): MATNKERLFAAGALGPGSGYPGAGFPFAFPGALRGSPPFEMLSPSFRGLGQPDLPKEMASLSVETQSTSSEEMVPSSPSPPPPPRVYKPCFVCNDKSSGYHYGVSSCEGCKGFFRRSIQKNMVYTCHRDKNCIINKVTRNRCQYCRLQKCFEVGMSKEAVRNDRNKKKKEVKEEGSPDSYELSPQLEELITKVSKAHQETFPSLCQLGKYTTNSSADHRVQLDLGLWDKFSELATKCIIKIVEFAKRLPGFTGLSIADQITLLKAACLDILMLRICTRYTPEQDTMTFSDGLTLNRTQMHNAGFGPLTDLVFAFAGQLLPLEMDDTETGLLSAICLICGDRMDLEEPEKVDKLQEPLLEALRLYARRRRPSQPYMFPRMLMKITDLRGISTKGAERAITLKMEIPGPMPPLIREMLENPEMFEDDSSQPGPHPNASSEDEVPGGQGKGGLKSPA
Chain of human RAR-related Orphan Receptor gamma (RORg), RORC (gene 6097) (P51449 whole entry, looked up, the tested form may be a part): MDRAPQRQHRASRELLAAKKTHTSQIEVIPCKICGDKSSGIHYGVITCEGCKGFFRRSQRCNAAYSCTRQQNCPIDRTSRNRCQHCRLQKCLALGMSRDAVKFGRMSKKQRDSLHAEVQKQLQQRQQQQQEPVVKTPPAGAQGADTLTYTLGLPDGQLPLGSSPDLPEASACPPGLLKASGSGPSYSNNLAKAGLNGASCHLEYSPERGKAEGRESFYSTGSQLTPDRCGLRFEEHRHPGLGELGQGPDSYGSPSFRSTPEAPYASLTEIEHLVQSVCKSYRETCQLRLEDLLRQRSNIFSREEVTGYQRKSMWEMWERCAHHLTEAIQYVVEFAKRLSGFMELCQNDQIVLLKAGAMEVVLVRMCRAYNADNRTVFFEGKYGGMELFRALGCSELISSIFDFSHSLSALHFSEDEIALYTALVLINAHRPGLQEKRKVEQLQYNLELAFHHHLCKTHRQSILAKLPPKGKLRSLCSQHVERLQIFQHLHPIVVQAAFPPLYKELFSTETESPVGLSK
Chain of Peroxisome proliferator-activated receptor gamma (Homo sapiens) (P37231 whole entry, looked up): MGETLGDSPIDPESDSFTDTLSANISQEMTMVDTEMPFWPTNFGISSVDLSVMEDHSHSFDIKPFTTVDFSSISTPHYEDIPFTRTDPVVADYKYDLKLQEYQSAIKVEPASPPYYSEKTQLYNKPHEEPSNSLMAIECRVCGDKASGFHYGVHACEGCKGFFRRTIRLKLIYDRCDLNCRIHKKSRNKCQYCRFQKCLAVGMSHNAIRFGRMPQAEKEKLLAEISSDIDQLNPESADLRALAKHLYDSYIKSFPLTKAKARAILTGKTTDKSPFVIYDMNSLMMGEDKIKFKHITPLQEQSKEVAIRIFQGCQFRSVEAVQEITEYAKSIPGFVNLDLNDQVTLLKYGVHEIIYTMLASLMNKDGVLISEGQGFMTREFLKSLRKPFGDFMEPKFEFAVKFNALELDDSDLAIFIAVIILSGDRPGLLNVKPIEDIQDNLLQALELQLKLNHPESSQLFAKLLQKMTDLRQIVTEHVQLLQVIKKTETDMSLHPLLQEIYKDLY
Chain of Cellular tumor antigen p53 (Homo sapiens) (P04637 whole entry, looked up): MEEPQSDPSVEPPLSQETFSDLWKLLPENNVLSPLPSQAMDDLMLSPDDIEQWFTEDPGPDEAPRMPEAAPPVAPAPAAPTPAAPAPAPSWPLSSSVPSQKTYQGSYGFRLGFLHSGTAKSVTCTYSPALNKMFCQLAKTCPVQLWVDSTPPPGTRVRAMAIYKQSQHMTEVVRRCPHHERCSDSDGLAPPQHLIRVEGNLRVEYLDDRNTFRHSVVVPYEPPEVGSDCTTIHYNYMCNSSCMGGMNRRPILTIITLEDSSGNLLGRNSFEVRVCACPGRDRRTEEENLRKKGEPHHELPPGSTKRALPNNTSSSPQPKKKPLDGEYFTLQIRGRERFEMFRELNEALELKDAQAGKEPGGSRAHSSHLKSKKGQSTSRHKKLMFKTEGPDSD
Chain of human Retinoic Acid Receptor beta (RARb), RARB (gene 5915) (P10826 whole entry, looked up, the tested form may be a part): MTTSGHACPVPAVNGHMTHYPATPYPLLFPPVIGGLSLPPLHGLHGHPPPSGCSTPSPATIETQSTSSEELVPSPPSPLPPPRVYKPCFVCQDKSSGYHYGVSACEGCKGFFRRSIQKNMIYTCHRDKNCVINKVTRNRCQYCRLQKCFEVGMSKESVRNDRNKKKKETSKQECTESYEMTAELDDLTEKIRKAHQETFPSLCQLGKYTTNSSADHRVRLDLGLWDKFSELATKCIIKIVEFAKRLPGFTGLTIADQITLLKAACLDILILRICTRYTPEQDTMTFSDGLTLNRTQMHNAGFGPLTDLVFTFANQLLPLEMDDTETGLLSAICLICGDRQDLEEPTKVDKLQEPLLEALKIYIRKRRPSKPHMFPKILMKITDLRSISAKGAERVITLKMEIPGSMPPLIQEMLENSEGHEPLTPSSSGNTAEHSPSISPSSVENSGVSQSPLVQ

Turning to `CC1=CC[C@H](C(C)C)C=C1`, the call in experiment [1], in experiment [2], in experiment [4], in [5] and in [7] was inactive. For the same molecule, the AC50 was 27.7 µM (active) in experiment [3] and 0.822 µM (active) in [6].
For the molecule `Cc1ccc(OC(=O)CC(C)C)cc1`, the outcome in experiment [1], in experiment [2], in [3], in [4], in experiment [8] and in experiment [7] was inactive.
As to `CC(C)(C)c1ccc(N)cc1`, the outcome in experiment [1], in experiment [2], in experiment [3], in experiment [4], in experiment [6] and in experiment [9] was inactive. The call in experiment [7] was inactive.
Take `C=C(C)[C@H]1CC=C(C)CC1`: the call in experiment [1], in experiment [2], in experiment [4], in experiment [5], in experiment [10] and in experiment [6] was inactive. Further, the call in experiment [11], in experiment [9] and in experiment [7] was inactive.
For the molecule `O=C(Cl)c1cc(C(=O)Cl)cc(C(=O)Cl)c1`, the molecule was classed as inactive in experiment [1], in experiment [2], in experiment [5] and in experiment [17]. For the same molecule, the AC50 in experiment [3] was 158 µM (active); in experiment [12], 10.2 µM (active); in experiment [13] it was 12.7 µM (active); in [14] it was 25.8 µM (active); in experiment [15], 12.7 µM (active); in [16], 6.87 µM (active).
Take `Cc1ccc(N/N=c2\c(=O)cc/c(=N/Nc3ccc(S(=O)(=O)O)cc3)c2=O)c(C)c1`: the molecule was classed as inactive in experiment [1], in experiment [2], in experiment [3], in [5], in experiment [18] and in experiment [17]. Also, the call in experiment [6], in experiment [9] and in experiment [7] was inactive.
For `CCCCC/C=C\CCC=O`, the molecule was classed as inactive in [1], in [2], in experiment [3], in [5], in experiment [18] and in [6]. Besides, the AC50 in experiment [17] was 53.6 µM (active).
Take `Cc1ccc(N)c([N+](=O)[O-])c1`: the molecule was classed as inactive in experiment [1], in experiment [2], in [4], in [18], in experiment [17] and in [6]. Moreover, the result in experiment [7] was inactive.
With `CCCCCCCC[N+](C)(CCCCCCCC)CCCCCCCC`, the molecule was called inactive in experiment [1], in experiment [2], in experiment [4], in experiment [18], in [19] and in [10]. Besides, the call in experiment [11] was inactive. For the same molecule, in experiment [3], the AC50 is 1.59 µM (active).
Take `CC(C)(C)c1ccc(-c2ccc(C(C)(C)C)cc2)cc1`: the call in experiment [1], in [2], in [3], in experiment [4], in experiment [8] and in [6] was inactive. Further, the outcome in [9] was inactive.
For `CC/C=C\C/C=C\C/C=C\CCCCCCCC(=O)O`, the molecule was called inactive in experiment [1], in experiment [2], in experiment [4], in experiment [8] and in experiment [7]. Further, the AC50 in experiment [3] is 48.2 µM (active); in experiment [17], 14.6 µM (active).
As for `CC1(C)O[C@@H]2C[C@H]3[C@@H]4C[C@H](F)C5=CC(=O)C=C[C@]5(C)[C@@]4(F)[C@@H](O)C[C@]3(C)[C@]2(C(=O)CO)O1`, the result in experiment [1], in experiment [2], in [3], in [4], in experiment [8] and in experiment [6] was inactive.
With `O=C1Nc2ccccc2C1(c1ccc(O)cc1)c1ccc(O)cc1`, the molecule was called inactive in [1], in experiment [2], in experiment [8], in [17] and in experiment [6]. In addition, the AC50 is 178 µM (active) in [3] and 22.4 µM (active) in experiment [4].
Consider `C=C1[C@H]2CC[C@@H]3[C@H]2C(C)(C)CCC[C@]13C`, for which the outcome in experiment [1], in experiment [2], in [4], in experiment [5], in experiment [8] and in experiment [19] was inactive. Also, the call in experiment [17], in experiment [6] and in experiment [11] was inactive.
As for `CCCCCC/C=C/C=O`, the molecule was called inactive in experiment [1], in [2], in experiment [8], in experiment [6] and in experiment [9]. In addition, the AC50 in [3] was 47.7 µM (active); in [18] it was 66.3 µM (active).

The values are drawn from PubChem BioAssay (EPA / NIEHS).
